Values joined by “and” are separate entries in the source; they are usually repeats but may differ in a detail not shown here. Equal entries are not always repeated. The campaign covered roughly 5,500 compounds. About 2,000 (36%) were called active. About 18% were inconclusive and are not listed. Rule as the data show it: active = normalized growth mostly below about 0.91 (no sharp cut-off); inconclusive = no clear call, values can overlap the other calls; inactive = mostly above about 0.92. The list shows a part of the results.
Experiment: chemical genetic growth profiling, strain panel (AID 1159580);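 also: tested at 20 µM; growth read once vehicle control cultures reached saturation at 30 °C; 1 = growth at the plate median or of vehicle wells; lower values mean less growth of the strain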
Details: growth OD

Measured: normalized growth

CC(C)OC(=O)C(C)(C)Oc1ccc(C(=O)c2ccc(Cl)cc2)cc1
inactive: S. cerevisiae deletion strains, locus YJR075W, strain HOC1, active compounds read low 0.957 and 0.996 | S. cerevisiae deletion strains, locus YKL009W, strain mrt4, active compounds read low 0.906 | S. cerevisiae deletion strains, locus YKL068W, active compounds read low 0.987 | S. cerevisiae deletion strains, locus YKL085W, strain MDH1 (second series), active compounds read low 0.947 | S. cerevisiae deletion strains, locus YKL085W, strain MDH1, active compounds read low 0.947 | S. cerevisiae deletion strains, locus YKL160W, strain elf1, active compounds read low 0.987 | S. cerevisiae deletion strains, locus YKL190W, strain CNB1, active compounds read low 0.974 | S. cerevisiae deletion strains, locus YKR001C, strain vps1, active compounds read low 0.971 | S. cerevisiae deletion strains, locus YKR026C, strain gcn3, active compounds read low 0.959 | S. cerevisiae deletion strains, locus YKR091W, strain srl3, active compounds read low 0.977 | S. cerevisiae deletion strains, locus YLL001W, strain dnm1, active compounds read low 0.96 | S. cerevisiae deletion strains, locus YLL026W, active compounds read low 0.969 | S. cerevisiae deletion strains, locus YLL041C, strain sdh2, active compounds read low 0.975 | S. cerevisiae deletion strains, locus YLR027C, strain aat2, active compounds read low 0.967 | S. cerevisiae deletion strains, locus YLR039C, strain RIC1, active compounds read low 0.935 | S. cerevisiae deletion strains, locus YLR058C, strain SHM2, active compounds read low 1 | S. cerevisiae deletion strains, locus YLR102C, strain apc9, active compounds read low 0.988 | S. cerevisiae deletion strains, locus YLR113W, strain HOG1, active compounds read low 0.942 | S. cerevisiae deletion strains, locus YLR221C, strain rsa3, active compounds read low 0.976 | S. cerevisiae deletion strains, locus YLR258W, strain gsy2, active compounds read low 0.957 | S. cerevisiae deletion strains, locus YLR262C, strain YPT6 (second series), active compounds read low 0.962 | S. cerevisiae deletion strains, locus YLR262C, strain YPT6, active compounds read low 0.984 | S. cerevisiae deletion strains, locus YLR268W, strain sec22, active compounds read low 0.971 | S. cerevisiae deletion strains, locus YLR320W, strain mms22, active compounds read low 0.96 | S. cerevisiae deletion strains, locus YLR330W, strain CHS5, active compounds read low 1.01 | S. cerevisiae deletion strains, locus YLR342W, strain FKS1 (second series), active compounds read low 1.12 | S. cerevisiae deletion strains, locus YLR342W, strain FKS1, active compounds read low 0.955 | S. cerevisiae deletion strains, locus YLR357W, strain rsc2, active compounds read low 0.957 | S. cerevisiae deletion strains, locus YLR370C, strain arc18, active compounds read low 0.967 | S. cerevisiae deletion strains, locus YLR371W, strain rom2, active compounds read low 0.986 | S. cerevisiae deletion strains, locus YLR384C, strain iki3, active compounds read low 0.971 | S. cerevisiae deletion strains, locus YLR418C, strain cdc73, active compounds read low 0.879 | S. cerevisiae deletion strains, locus YML016C, strain PPZ1, active compounds read low 1.01 | S. cerevisiae deletion strains, locus YML032C, strain rad52, active compounds read low 0.984 | S. cerevisiae deletion strains, locus YML120C, strain ndi1, active compounds read low 0.964 | S. cerevisiae deletion strains, locus YML124C, strain tub3, active compounds read low 0.982 | S. cerevisiae deletion strains, locus YMR058W, strain fet3, active compounds read low 0.987 | S. cerevisiae deletion strains, locus YMR078C, strain ctf18, active compounds read low 0.982 | S. cerevisiae deletion strains, locus YMR125W, strain sto1, active compounds read low 0.942 | S. cerevisiae deletion strains, locus YMR129W, active compounds read low 0.97 | S. cerevisiae deletion strains, locus YMR205C, strain PFK2, active compounds read low 0.923 | S. cerevisiae deletion strains, locus YMR223W, strain ubp8, active compounds read low 0.958 | S. cerevisiae deletion strains, locus YMR231W, strain pep5, active compounds read low 0.969 | S. cerevisiae deletion strains, locus YMR263W, strain SAP30, active compounds read low 1 | S. cerevisiae deletion strains, locus YMR307W, strain GAS1, active compounds read low 0.807 and 0.993 | S. cerevisiae deletion strains, locus YNL067W, strain RPL9B, active compounds read low 0.973 | S. cerevisiae deletion strains, locus YNL071W, strain lat1, active compounds read low 0.941 | S. cerevisiae deletion strains, locus YNL128W, strain TEP1, active compounds read low 1.01 | S. cerevisiae deletion strains, locus YNL153C, strain GIM3, active compounds read low 1.01 and 1.02 | S. cerevisiae deletion strains, locus YNL175C, strain NOP13, active compounds read low 1.02 | S. cerevisiae deletion strains, locus YNL183C, strain NPR1, active compounds read low 0.893 | S. cerevisiae deletion strains, locus YNL197C, strain WHI3, active compounds read low 1.03 | S. cerevisiae deletion strains, locus YNL209W, strain ssb2, active compounds read low 0.983 | S. cerevisiae deletion strains, locus YNL224C, strain SQS1, active compounds read low 0.991 | S. cerevisiae deletion strains, locus YNL233W, strain BNI4, active compounds read low 0.978 | S. cerevisiae deletion strains, locus YNL248C, strain rpa49, active compounds read low 0.997 | S. cerevisiae deletion strains, locus YNL250W, strain rad50, active compounds read low 0.989 | S. cerevisiae deletion strains, locus YNL271C, strain bni1, active compounds read low 0.985 | S. cerevisiae deletion strains, locus YNL298W, strain CLA4, active compounds read low 0.992 | S. cerevisiae deletion strains, locus YNL307C, strain MCK1, active compounds read low 0.973 | S. cerevisiae deletion strains, locus YNL322C, strain KRE1 (second series), active compounds read low 0.983 | S. cerevisiae deletion strains, locus YNL322C, strain KRE1, active compounds read low 1.01 and 0.984 | S. cerevisiae deletion strains, locus YNR049C, strain mso1, active compounds read low 0.98 | S. cerevisiae deletion strains, locus YNR052C, strain pop2, active compounds read low 0.991 | S. cerevisiae deletion strains, locus YOL006C, strain TOP1, active compounds read low 0.61 | S. cerevisiae deletion strains, locus YOL012C, strain htz1 0.615 | S. cerevisiae deletion strains, locus YOL147C, strain pex11, active compounds read low 0.984 | S. cerevisiae deletion strains, locus YOR001W, strain rrp6, active compounds read low 0.99 | S. cerevisiae deletion strains, locus YOR061W, strain CKA2, active compounds read low 0.986 | S. cerevisiae deletion strains, locus YOR069W, strain VPS5, active compounds read low 1.01 | S. cerevisiae deletion strains, locus YOR070C, strain gyp1, active compounds read low 0.971 | S. cerevisiae deletion strains, locus YOR080W, strain dia2, active compounds read low 0.972 | S. cerevisiae deletion strains, locus YOR083W, strain WHI5 (second series), active compounds read low 1.12 | S. cerevisiae deletion strains, locus YOR083W, strain WHI5, active compounds read low 0.996 | S. cerevisiae deletion strains, locus YOR106W, strain vam3, active compounds read low 0.927 | S. cerevisiae deletion strains, locus YOR136W, strain idh2, active compounds read low 0.989 | S. cerevisiae deletion strains, locus YOR144C, strain elg1, active compounds read low 0.992 | S. cerevisiae deletion strains, locus YOR184W, strain ser1, active compounds read low 0.909 | S. cerevisiae deletion strains, locus YOR231W, strain MKK1, active compounds read low 0.949 | S. cerevisiae deletion strains, locus YOR265W, strain rbl2, active compounds read low 0.97 | S. cerevisiae deletion strains, locus YOR270C, strain vph1, active compounds read low 0.799 | S. cerevisiae deletion strains, locus YOR290C, strain snf2, active compounds read low 0.97 | S. cerevisiae deletion strains, locus YOR316C, strain cot1, active compounds read low 0.988 | S. cerevisiae deletion strains, locus YPL051W, strain arl3, active compounds read low 1 | S. cerevisiae deletion strains, locus YPL055C, strain LGE1, active compounds read low 0.971 | S. cerevisiae deletion strains, locus YPL078C, strain atp4, active compounds read low 0.985 | S. cerevisiae deletion strains, locus YPL106C, strain sse1, active compounds read low 1.02 | S. cerevisiae deletion strains, locus YPL240C, strain hsp82, active compounds read low 0.994 | S. cerevisiae deletion strains, locus YPL241C, strain CIN2, active compounds read low 0.99 and 0.991 | S. cerevisiae deletion strains, locus YPL256C, strain CLN2, active compounds read low 0.953 | S. cerevisiae deletion strains, locus YPR119W, strain clb2, active compounds read low 0.983 | S. cerevisiae deletion strains, locus YPR141C, strain kar3, active compounds read low 0.985 | S. cerevisiae deletion strains, locus YPR163C, strain tif3, active compounds read low 0.981 | S. cerevisiae deletion strains, locus YPR167C, strain met16, active compounds read low 0.984 | S. cerevisiae deletion strains, strain wtn01, active compounds read low 0.987 | S. cerevisiae strains, strain wild type, active compounds read low 0.993

— PubChem BioAssay AID1159580 (chemical genetic matrix, 2015)
